Data on 26 molecules can be found in PubChem BioAssay (NCATS).

Records with an inconclusive call do not appear. Active and inactive are the calls of the source. Calls follow the shape of the full dose curve. Positions of bridges follow the written chain, without caps; N, C: chain ends. Non-standard residues stand in square brackets, D forms with d. Residues, ends and D or L forms follow the SMILES beside them. ξ: configuration not given here. *: point of attachment. Octanoyl(6-Me) = CCC(C)CCCCC(=O)*; ξThr(3R) = C[C@@H](O)C(N)C(=O)O; dDab = NCC[C@@H](N)C(=O)O; Dab = NCC[C@H](N)C(=O)O

Test [1] is described as follows: qHTS drug screen for cell cycle checkpoint inhibitors in PARPi-resistant BRCA-mutant ovarian cancer cell lines. (AID 1963452). Also: potency is read from the fitted curve at half-maximal effect. The settings on record: PEO1/OlaR viability, CellTiter-Glo luminescence, 96 h; for Z-AUC: stronger effect = lower value. The method, boiled down:
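PEO1, PEO4 and PEO1/OlaR ovarian cancer cells, 600 per well, exposed 96 h at 37C to a dilution series. Viability read by CellTiter-Glo luminescence, normalized to DMSO and empty wells; activity summarized as Z-AUC.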
(qHTS replaces the single test concentration by a dilution series.)

The nature of test [2]: qHTS for identification of novel therapeutic agents for treatment of microphthalmiaassociated transcription factor (MiT) renal cell carcinoma (RCC) (AID 1963991). Conditions: CellTiter-Glo, 48 h, stronger effect = lower value. The method, boiled down: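 Three TFE3-fusion RCC lines (UOK109, UOK124, UOK145), 500 cells/well in complete medium, were treated with MIPE 4.0 compounds for 48 hours at 37 C. Viability was by CellTiter-Glo luminescence, normalized to DMSO (100%) and empty wells (0%); curves fitted over 11 concentrations.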

Where [3] appears, read: measured here: PEO1 parental Z-AUC.
Setting [4] is: TFE3-RCC UOK109 viability, measured here: UOK109 Z-AUC.
The mark [5] stands for this setting: TFE3-RCC viability, measured here: UOK124 Z-AUC.
Setting [6] is: TFE3-RCC viability, measured here: UOK145 Z-AUC.

For `Oc1ccc(-c2ccc(-c3cc(Nc4cccc(CNC5CC5)c4)n[nH]3)cc2)c(O)c1`, the Z-AUC in test [1] is -0.35 (inactive); in test [1] (setting [3]), 0.119; in test [1] (measured here: PEO4 Z-AUC), 0.0871.
For `COc1cc(C)c(Sc2cnc(NC(=O)c3ccc(CNC(C)C(C)(C)C)cc3)s2)cc1C(=O)N1CCN(C(C)=O)CC1` (centres undefined) the same measures were -0.0176 (inactive), -0.233 and -0.809.
For the molecule `c1cc(N[C@@H]2CCNC2)nc(-c2cnc3ccc(-c4cn[nH]c4)cn23)c1`, the results for the Z-AUC in test [1], in test [1] (setting [3]) and in test [1] (measured here: PEO4 Z-AUC) were -1.39 (inactive), -0.698 and -0.866, respectively.
As for `FC(F)c1nc2ccccc2n1-c1nc(N2CCOCC2)nc(N2CCOCC2)n1`, the Z-AUC in test [1] is -1.24 (inactive); in test [1] (setting [3]) it was -1.07; in test [1] (measured here: PEO4 Z-AUC), -0.858.
For `Cc1noc(-c2ccc(CSCCC(=O)O)cc2)c1NC(=O)OC(C)c1ccccc1Cl` (centres undefined), the Z-AUC is -0.506 (inactive) in test [1], -0.869 in test [1] (setting [3]) and -0.91 in test [1] (measured here: PEO4 Z-AUC). Moreover, the z-score in test [2] (setting [4]) is -0.684; in test [2] (setting [5]) it was 0.0534; in test [2] (setting [6]) it was 0.402.
Regarding `COc1ccc(C[C@@H](C)[C@@H](C)Cc2ccc(OC)c(OC)c2)cc1OC`, the Z-AUC in test [1] was 0.193 (inactive); in test [1] (setting [3]), -0.135; in test [1] (measured here: PEO4 Z-AUC), 0.0624.
For `CCOC(=O)[C@@H](N)Cc1ccc(-c2cc(O[C@H](c3ccc(Cl)cc3-n3ccc(C)n3)C(F)(F)F)nc(N)n2)cc1` the same measures were -0.389 (inactive), -0.62 and -0.32.
With `Nc1nc(N)c2nc(-c3cccc(O)c3)c(-c3cccc(O)c3)nc2n1`, the Z-AUC in test [1] was 0.00904 (inactive); in test [1] (setting [3]) it was 1.16; in test [1] (measured here: PEO4 Z-AUC), 0.781.
With `COc1cccc2c1C(=O)c1c(O)c3c(c(O)c1C2=O)C[C@@](O)(C(=O)CO)C[C@@H]3O[C@H]1C[C@H](N)[C@@H](O)[C@H](C)O1`, the Potency in test [1] was 219 nM (active). The Z-AUC in test [1] (setting [3]) is -2.06; in test [1] (measured here: PEO4 Z-AUC), -1.69.
Consider `COc1ccc(S(=O)(=O)Nc2cc(-c3c(O)ccc4ccccc34)c(O)c3ccccc23)cc1`, for which the figures for the Z-AUC in test [1], in test [1] (setting [3]) and in test [1] (measured here: PEO4 Z-AUC) were 0.502 (inactive), 0.417 and 0.118, respectively.
For `Nc1nc(=O)n([C@H]2C[C@H](O)[C@@H](CO)O2)cc1F` the same measures were -1.47 (inactive), -1.19 and -0.999.
For `CC(C)c1cc(C(C)C)c(CC(=O)NS(=O)(=O)Oc2c(C(C)C)cccc2C(C)C)c(C(C)C)c1` the same measures were 0.134 (inactive), 0.546 and 1.13.
In the case of `C=CC(=O)N1CCc2ccc(-n3c(=O)ccc4cnc5ccc(-c6cnn(C)c6)cc5c43)cc21`, the Z-AUC in test [1] is -0.366 (inactive); in test [1] (setting [3]), -0.285; in test [1] (measured here: PEO4 Z-AUC), -0.334.
Take `C[C@H](NC(=O)Cc1cc(F)cc(F)c1)C(=O)N[C@H](C(=O)OC(C)(C)C)c1ccccc1`: the figures for the Z-AUC in test [1], in test [1] (setting [3]) and in test [1] (measured here: PEO4 Z-AUC) were -0.609 (inactive), -0.43 and -0.265, respectively.
For `CC(C)(N)c1ccc(-c2nc3ccccc3nc2-c2ccccc2)cc1`, the Z-AUC in test [1] was 0.345 (inactive); in test [1] (setting [3]), 0.18; in test [1] (measured here: PEO4 Z-AUC), 0.291.
For `COc1cc(C(=O)NC2CCN(C)CC2)ccc1Nc1ncc2c(n1)N(C1CCCC1)CCC(=O)N2C(C)C`, the Z-AUC is -0.77 (inactive) in test [1], 0.079 in test [1] (setting [3]) and -0.318 in test [1] (measured here: PEO4 Z-AUC).
Regarding `O=C(Nc1nnc(-c2ccco2)o1)c1cc(-c2ccccc2)nc2ccccc12`, the figures for the Z-AUC in test [1], in test [1] (setting [3]) and in test [1] (measured here: PEO4 Z-AUC) were 1.38 (inactive), 0.606 and 0.601, respectively.
In the case of `CC(C)c1cnn2c(NCc3ccccc3)cc(NCCCCCCN)nc12`, the Z-AUC is 1.27 (inactive) in test [1], 1.33 in test [1] (setting [3]) and 1.15 in test [1] (measured here: PEO4 Z-AUC).
Regarding `COc1cc(C(C)C)c(Oc2cnc(NC(CO)CO)nc2N)cc1I`, the Z-AUC in test [1] is 0.743 (inactive); in test [1] (setting [3]), 1.44; in test [1] (measured here: PEO4 Z-AUC), 1.02.
For `OCCNC1CCCc2c1[nH]c1ccc(-c3ccccc3)cc21` (centres undefined) the same measures were -0.486 (inactive), -0.384 and 0.0631.
Take `C=C(C)[C@@H]1CC[C@]2(C(=O)O)CC[C@]3(C)[C@H](CC[C@@H]4[C@@]5(C)CC[C@H](O)C(C)(C)[C@@H]5CC[C@]43C)[C@@H]12`: the Z-AUC in test [1] is 1.23 (inactive); in test [1] (setting [3]) it was 0.622; in test [1] (measured here: PEO4 Z-AUC), 0.86. For the same molecule, the z-score was 0.38 in test [2] (setting [4]), 0.714 in test [2] (setting [5]) and 0.25 in test [2] (setting [6]).
As for `C=C[C@@H]1CN2CCC1C[C@H]2[C@H](O)c1ccnc2ccc(OC)cc12` (some centres undefined), the figures for the Z-AUC in test [1], in test [1] (setting [3]) and in test [1] (measured here: PEO4 Z-AUC) were -0.116 (inactive), 0.594 and 0.97, respectively. Besides, the z-score in test [2] (setting [4]) was found to be 0.232; in test [2] (setting [5]), 0.335; in test [2] (setting [6]), 0.288.
Take `O=C1c2cccc(O)c2C(=O)c2c(O)cc(CO)cc21`: the results for the Z-AUC in test [1], in test [1] (setting [3]) and in test [1] (measured here: PEO4 Z-AUC) were 0.225 (inactive), -0.222 and -0.301, respectively. In addition, the z-score in test [2] (setting [4]) amounted to 0.181; in test [2] (setting [5]), 0.143; in test [2] (setting [6]), 0.0189.
Consider `CC(=O)OC[C@@H]1O[C@@H](n2ccc(=O)[nH]c2=O)[C@H](OC(C)=O)[C@H]1OC(C)=O`, for which the figures for the Z-AUC in test [1], in test [1] (setting [3]) and in test [1] (measured here: PEO4 Z-AUC) were 0.415 (inactive), 0.423 and 0.195, respectively. For the same molecule, the values for the z-score in test [2] (setting [4]), in test [2] (setting [5]) and in test [2] (setting [6]) were 0.396, 1.22 and 0.244, respectively.
As for `CCC(C)CCCCC(=O)N[C@@H](CCN)C(=O)NC(C(=O)N[C@H](CCN)C(=O)N[C@@H]1CCNC(=O)C([C@@H](C)O)NC(=O)[C@@H](CCN)NC(=O)[C@@H](CCN)NC(=O)[C@@H](CC(C)C)NC(=O)[C@H](Cc2ccccc2)NC(=O)[C@H](CCN)NC1=O)[C@@H](C)O` (stereo partly drawn) ({Octanoyl(6-Me)}-[Dab][ξThr(3R)][dDab][dDab][Dab]F[dL][dDab][dDab][ξThr(3R)]; lactam 4-C), the Z-AUC is 1.19 (inactive) in test [1], 0.672 in test [1] (setting [3]) and 0.762 in test [1] (measured here: PEO4 Z-AUC). Besides, the z-score in test [2] (setting [4]) came out at 0.782; in test [2] (setting [5]), 0.881; in test [2] (setting [6]) it was 0.703.
Consider `C[C@@H]1CC[C@@]2(OC1)OC1CC3C4CC=C5CC(O)CCC5(C)C4CCC3(C)C1[C@@H]2C` (some centres undefined), for which the Z-AUC was 0.426 (inactive) in test [1], 0.314 in test [1] (setting [3]) and 0.526 in test [1] (measured here: PEO4 Z-AUC). In addition, the z-score is 0.586 in test [2] (setting [4]), 0.304 in test [2] (setting [5]) and 0.634 in test [2] (setting [6]).
